# Compound activity as filed in PubChem BioAssay.
# Most compounds without a hit are left out; they make up all but 2.2% or so of the library.
# HIF activator – HIF pathway transcriptional activators, primary screen, cell-based, U2OS HRE-luciferase, luminescence | activation, % at 7.5 µM (by protocol) | U2OS HRE-luciferase reporter; normalized: DMSO 0%, desferrioxamine 100% | AID 1910, 2009 | 0.32% of 300,000 active;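 active = mean activation of at least 10% of the iron chelator positive control signal, with at least half of replicates also reaching 10%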
# Platelet DG rel – inhibitors of platelet dense granule secretion, primary screen, cell-based, MLPCN, human platelets; human platelet-rich plasma, SFLLRN dense granule ATP release, luminescence; inhibition, %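 (compounds screened at 7.5 µM in platelet-rich plasma)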; 0.22% of 300,000 active; AID 1663, 2009;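 active = mean replicate score, as percent of positive control, at or above 50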
# AI-2 QS mod – Vibrio harveyi AI-2 quorum sensing modulators, primary screen, JMH597 strain, luminescence/OD600 ratio. 0.4% of 300,000 active. activity change, % at 7.5 µM. AID 2094, 2009. Vibrio harveyi JMH597 AI-2 luminescence/OD600 ratio, 9 h; hits give low values; strain lacks LuxN and CqsS sensors; 0 = neutral-control median; in the data active = activity change below about -75%, passing the limit was not always enough;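 note: luminescence divided by OD600 gain over 9 h not by final OD600 alone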
# CHT allo act – CHT positive allosteric modulators, primary screen, cell-based, membrane potential dye, choline EC20; CHT-expressing cells; hits give high values; LV-AA mutant CHT in HEK293 cells; B-score at 10 µM; 0.49% of 310,000 active; High affinity choline transporter 1 (Homo sapiens), Q9GZV3;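 active = initial fluorescence not abnormally high and integrated response B-score, plate-corrected, over 3 SD above library mean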
# Target sequence (Q9GZV3 whole entry, looked up): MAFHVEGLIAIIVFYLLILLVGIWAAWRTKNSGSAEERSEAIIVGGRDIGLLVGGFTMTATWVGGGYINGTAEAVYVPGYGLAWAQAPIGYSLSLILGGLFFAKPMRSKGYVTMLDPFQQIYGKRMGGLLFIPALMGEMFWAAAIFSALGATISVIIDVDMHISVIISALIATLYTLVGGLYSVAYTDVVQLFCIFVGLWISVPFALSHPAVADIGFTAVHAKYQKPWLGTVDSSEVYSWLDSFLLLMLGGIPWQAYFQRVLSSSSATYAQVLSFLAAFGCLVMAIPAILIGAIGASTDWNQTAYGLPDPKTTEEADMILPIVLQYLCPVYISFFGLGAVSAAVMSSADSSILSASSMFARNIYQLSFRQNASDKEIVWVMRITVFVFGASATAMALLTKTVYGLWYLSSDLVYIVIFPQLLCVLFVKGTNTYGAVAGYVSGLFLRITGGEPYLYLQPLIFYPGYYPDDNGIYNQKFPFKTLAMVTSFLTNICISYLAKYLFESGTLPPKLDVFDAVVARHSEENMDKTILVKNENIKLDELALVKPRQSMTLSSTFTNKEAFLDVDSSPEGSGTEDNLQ
# VLA-4 inh – inhibition in human VLA-4 binding assay, primary screen, VLA-4 allosteric modulator project, MLPCN library, flow cytometry, VLA-4 expressing cells; inhibition, % (about 7 µM as worked out from the volumes in the protocol); ligand binding flow cytometry; 0.2% of 330,000 active; AID 2557, 2010; Integrin alpha-4 (Homo sapiens), P13612; in the data active = inhibition above about 50%
# CHT block – inhibitors of human choline transporter CHT; High affinity choline transporter 1 (Homo sapiens), Q9GZV3; CHT-expressing cells, membrane potential dye, choline response; hits give low values; B-score at 10 µM; 0.86% of 310,000 active; AID 488975, 2010;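 active = B-score over 3 SD under the library average, and starting fluorescence ratio not unusually high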;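 note: choline stimulus applied at its EC90 after an EC20 pre-addition; B-score computed on integrated fluorescence ratio after choline addition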
# CHT block conf – CHT inhibitors, confirmation, cell-based, membrane potential dye, duplicate | shares compounds with CHT block | CHT-expressing cells, choline membrane potential dye; LV-to-AA substituted CHT, HEK293 cells | CHT activity remaining % of control (hits give low values), % at 10 µM | 70% of 2,400 active | AID 493221, 2011;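 active = choline transporter activity left, mean of duplicates at 10 µM, below buffer-only control mean minus 3 SD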;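 note: depolarization triggered by choline at its EC90 following an EC20 pre-addition; 0% = hemicholinium-3 full block and 100% = buffer-only control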
# HEK293 CHT ctr – membrane potential effects in parental HEK293, counter-screen for CHT inhibitor project, cell-based, membrane potential dye. shares compounds with CHT block. choline response; active = decrease or increase beyond buffer ±3SD. membrane potential ratio readout (active if shifted either direction beyond buffer ±3SD; no single direction) at 10 µM. 4% of 2,400 active;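 note: parental cells lack the transporter so any hit is non-specific; ratio is peak minus trough fluorescence over baseline after EC90 choline challenge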
# The depositor's hits bear a star; i = inactive; x = not tested or not shown.
SMILES,HIF activator,Platelet DG rel,AI-2 QS mod,CHT allo act,VLA-4 inh,CHT block,CHT block conf,HEK293 CHT ctr
Cc1cc(C)c(NC(=O)CNC(=O)c2ccc3ncsc3c2)c(C)c1,x,x,x,x,22,x,x,x
C[C@@H]1O[C@@H](OCCC(=O)O)[C@H](O)C[C@H]1O,x,x,x,x,-3,x,x,x
CCn1c(=O)cc(SCC(=O)NCc2ccc(C)o2)c2ccccc21,0,3,9,i,0,-5.1*,i,i
COc1cc(SC)ccc1C(=O)NC1CCCCC1,2,6,3,i,4,-6.2*,i,i
CON(C)S(=O)(=O)c1cccc(C(=O)Oc2ccc(N(C)S(=O)(=O)c3ccccc3)cc2)c1,0,26,6,i,4,i,x,x
COc1cc([N+](=O)[O-])ccc1NC(=O)C[n+]1cccc(C(C)=O)c1,0,4,19,i,-37,i,x,x
Cc1ccc(S(=O)(=O)Oc2ccc(/C=C3/C(=N)N4C(=NC3=O)SN=C4S(C)(=O)=O)cc2)cc1,x,-13,32,i,2,-6.1*,48%*,i
CN(Cc1ccccc1)C(=O)CN1CCN(C(c2ccccc2)c2ccccc2)CC1,1,-1,-1,i,11,-8.3*,52%*,i
O=C(COC(=O)/C=C/c1ccccc1)NCCC1=CCCCC1,0,1,11,i,1,i,x,x
CN(Cc1ccccc1)C(=S)Nc1ccc2nc3n(c(=O)c2c1)CCCCC3,2,1,-25,i,7,-7*,i,i
CC(C)(C)CC(=O)NCCc1csc(-c2ccccc2)n1,2,-3,23,i,1,-5.3*,55%*,i
CCN(CC)C(=O)Cn1cc(S(=O)(=O)CC(=O)N2CCOCC2)c2ccccc21,0,-8,10,i,2,i,x,x
CN(C)S(=O)(=O)c1cccc(C(=O)NCC(C)(C)CNC(=O)c2cccc(S(=O)(=O)N(C)C)c2)c1,-22,-2,16,i,12,i,x,x
CC1CCCCC1NC(=O)c1c(O)nc2ccccn2c1=O (stereo not drawn),1,9,28,i,3,-7.1*,60%*,i
O=C(c1cc2ccccc2o1)N1CCN(S(=O)(=O)c2ccc(F)c(F)c2F)CC1,x,x,x,x,-11,x,x,x
CCOc1cccc2sc(N(CCCN(C)C)C(=O)c3ccc(S(=O)(=O)N(C)c4ccccc4)cc3)nc12,0,-3,11,i,1,-5.5*,i,i
CN1CCN(CCNC(=O)c2ccc3nc(-c4ccc(F)cc4)c(-c4ccc(F)cc4)nc3c2)CC1,-2,2,-20,i,4,-12*,8.4%*,i
O=C(NNC1=C(C(=O)C(F)(F)F)CCC1)c1ccc(Br)cc1,0,-9,70,i,-3,-7.5*,43%*,i
Cc1ccc(Nc2cc(C)nc3ncnn23)c(Cl)c1,0,0,-2,i,5,-5.6*,i,i
COc1ccc(C(C)NC(=S)NC2CCCC2)cc1OC (stereo not drawn),-1,-10,18,i,-2,i,x,x
Cc1csc(=N)n1CC(=O)N1CCc2ccccc21,0,18,23,i,7,-9.6*,21%*,i
Cc1ccc2c(COC(=O)c3ccccc3F)cc(=O)oc2c1,5,0,11,i,-2,i,x,x
COC(=O)c1[nH]c(C)c(/C(O)=C2\C(=O)C(=O)N(CCN3CCOCC3)C2c2ccco2)c1C (stereo not drawn),0,10,7,i,-2,i,x,x
COn1c2c(c3c4nonc4ccc31)CCCC2,0,0,15,i,-12,i,x,x
COc1ccc(C(=O)NC(=S)NNC(=O)c2cccc(C)c2)cc1,1,27,19,i,-27,-7.8*,i,i
SMILES,HIF activator,Platelet DG rel,AI-2 QS mod,CHT allo act,VLA-4 inh,CHT block,CHT block conf,HEK293 CHT ctr
CCOc1ccc([C@@H]2CC=C(C(=O)O)[C@H](c3cccc(Cl)c3)N2S(=O)(=O)c2ccc(C)cc2)cc1,x,x,x,i,-12,-6.1*,62%*,i
CC(=O)c1cn(CC(=O)Nc2ccccc2F)c2ccccc12,-3,10,x,i,24,i,x,x
COc1ccccc1NC(=O)c1ccc(C(=O)c2ccccc2)o1,1,-3,13,i,-6,-5*,i,i
CC(=O)c1ccc(S(=O)(=O)N(C)C(C)CCc2ccco2)cc1 (stereo not drawn),0,-1,-2,i,-2,-5.6*,71%*,i
CCCN(Cc1ccc(C)cc1)C(=O)c1ccc(CNS(=O)(=O)c2ccc(C(C)=O)cc2)cc1,x,x,x,x,-6,x,x,x
O=C(COC(=O)c1ccccc1F)Nc1ccc(S(=O)(=O)N2CCOCC2)cc1,x,x,x,x,15,x,x,x
O=C(CSc1nc2c(c(=O)n1-c1ccc(Cl)cc1)SCC2)N1CCCC1,0,-4,-2,i,5,-6.8*,i,i
CC(=O)C[C@H](O)CC(=O)[C@@H]1OC(=O)CCCCCc2ccccc21,x,x,x,x,-11,x,x,x
COc1cc(OC)cc(C(=O)Nc2ccn(C)n2)c1,x,x,x,x,5,x,x,x
CCN1C(=O)/C(=C/C2=Cc3ccccc3OC2C)SC1=S (stereo not drawn),0,-14,11,i,-12,i,x,x
O=C(NNC1=C(C(=O)C(F)(F)F)CCC1)c1ccccc1O,0,-24,3,i,15,-6.5*,31%*,i
COc1ccc(NS(=O)(=O)c2cccc(C(=O)NN=C(C)c3ccco3)c2)cc1,x,x,x,x,-1,x,x,x
CC(C)Oc1ccc(C(=O)Nc2ccc(NC(=O)c3ccco3)c(Cl)c2)cc1,2,-1,23,i,-1,i,x,x
Cc1ccc(-c2[nH]ncc2/C=N/n2c(COc3ccccc3)nc3ccccc3c2=O)cc1,0,6,34,i,-6,i,x,x
Cc1nnc(Sc2nc3ccccc3o2)c2ccccc12,-1,4,11,i,-1,-5.9*,27%*,i
Cc1ccccc1NS(=O)(=O)c1cc(C(=O)NCc2ccncc2)ccc1Cl,1,-1,8,i,-9,i,x,x
